Experimental data as given in PubChem BioAssay AID1851 (National Center for Advancing Translational Sciences (NCATS), 2009).
Several values for one entry are separate records, joined by “and”; a condition that tells them apart may be missing. Identical values can stand only once. The campaign covered roughly 16,000 compounds. About 5,700 (36%) were called active. About 24% were inconclusive and are not listed. Calls follow the shape of the dose curve; as a rule, active = well fitted curve in the direction sought with a large enough effect; inconclusive = small, poorly fitted or top-dose-only effect, or effect the other way; inactive = no such curve, though single readings can be large or run the other way. The list shows a part of the results.

Target: Cytochrome P450 1A2 (Homo sapiens) (UniProt P05177)
Assay: Cytochrome panel assay with activity outcomes
Conditions: recombinant CYP, pro-luciferin dealkylation, luminescence, p450-cyp1a2; series mostly up to 57.1 µM
% is scaled to controls: 0 for no effect and ±100 for the full control effect.

Chain of Cytochrome P450 1A2 (Homo sapiens) (P05177 whole entry, looked up): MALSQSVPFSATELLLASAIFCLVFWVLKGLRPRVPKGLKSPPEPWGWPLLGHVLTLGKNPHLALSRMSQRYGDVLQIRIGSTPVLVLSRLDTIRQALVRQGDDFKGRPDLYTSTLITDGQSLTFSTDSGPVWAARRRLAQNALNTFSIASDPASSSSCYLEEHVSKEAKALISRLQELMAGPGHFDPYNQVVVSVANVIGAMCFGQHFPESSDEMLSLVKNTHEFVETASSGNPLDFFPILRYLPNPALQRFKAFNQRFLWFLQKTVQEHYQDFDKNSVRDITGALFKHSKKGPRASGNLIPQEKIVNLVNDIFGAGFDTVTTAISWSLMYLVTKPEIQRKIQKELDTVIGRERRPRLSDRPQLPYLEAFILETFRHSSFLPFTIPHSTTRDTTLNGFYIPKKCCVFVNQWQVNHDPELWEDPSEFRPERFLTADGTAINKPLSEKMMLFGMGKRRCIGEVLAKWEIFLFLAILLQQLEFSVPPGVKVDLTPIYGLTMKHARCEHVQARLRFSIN

Structure (SMILES) | AC50 | activity, negative = inhibition
CO[C@H]1COC(=O)C/C=C\[C@H](C)[C@@H](NS(=O)(=O)c2ccc(C)cc2)COC(=O)C/C=C\[C@@H]1C |  | -4.23% [at 11.4 µM] (inactive) and -3.02% [at 11.4 µM] (inactive)
C[C@@H]1CCCN(CP(=O)(c2ccccc2)c2ccccc2)C1 |  | -3.49% [at 11.4 µM] (inactive)
CCN1C(=O)[C@H]2[C@H]3[C@H](O)[C@H](O)C/C(=N/O[C@@H]4O[C@H](COC(C)=O)[C@@H](OC(C)=O)[C@H](OC(C)=O)[C@H]4OC(C)=O)[C@@H]3CC[C@@H]2C1=O |  | -2.53% [at 11.4 µM] (inactive)
Clc1ccc(-c2cc3ccccc3[nH]2)cc1 | 0.501 µM (active) | 
O=C(Oc1ccccc1)N1CCC2(CCCN(c3cccc(-c4ccccc4)c3)C2)CC1 | inactive | 
C[C@@H](C(=O)Nc1ccc2ccccc2c1)[C@H]1C[C@]1(C)[C@H](NS(=O)(=O)c1ccc2ccccc2c1)c1ccccc1 | inactive | 
O=[N+]([O-])c1ccc2c(c1)Cc1cc(N=Cc3ccc4c(c3)OCO4)ccc1-2 | 0.794 µM (active) | 
O=C1CCCC=C1[C@H](O)c1ccc([N+](=O)[O-])cc1 |  | -7.01% [at 11.4 µM] (inactive)
N#CC1(Nc2ccc(-c3ccc(NC4(C#N)CCCC4)cc3)cc2)CCCC1 | 3.16 µM (active) | 
COc1ccc(CC(=O)NCCN2CCCC2)cc1 | inactive | 
Clc1cnccn1 |  | -1.25% [at 25.6 µM] (inactive)
COc1ccc(-c2ccc3c(n2)CCCN3C[C@H](O)CN2CCCc3nc(-c4ccc(Br)cc4)ccc32)cc1 |  | -3.07% [at 11.4 µM] (inactive) and -10.4% [at 11.4 µM] (inactive)
C=Cc1c(C)c2cc3nc(cc4[nH]c(cc5nc(cc1[nH]2)C(C)=C5CCC(=O)O)c(CCC(=O)OC)c4C)[C@@]1(C)C3=CC=C(C(=O)OC)[C@H]1C(=O)OC (tested in a mixture with another compound) | 3.98 µM (active) | 
Cc1cccc(C)c1OC[C@H](C)N | 2.51 µM (active) and 398 nM (active) | 
COc1ccc2[nH]cc(CCNc3ncnc4ccc(-c5ccoc5)cc34)c2c1 | 0.316 µM (active) | 
Cc1[nH]c2c(C)ccc(C)c2c1CC(=O)O | 3.16 µM (active) | 
CS(=O)(=O)Nc1cccc(-c2nc(NCc3cccs3)c3ccccc3n2)c1 | 1 µM (active) | 
N=C(N)CCNC(=O)[C@@H]1CCC(N)=N1 |  | -3.4% [at 2.29 µM] (inactive)
COCCn1c(=O)c(-c2ccccc2)nc2cnc(Oc3ccc(OC)cc3)nc21 | 1.26 µM (active) | 

Structure (SMILES) | AC50 | activity, negative = inhibition
CCOc1cc(/C=C2\N=C(C)OC2=O)cc(Br)c1OCC(=O)OC | 17.8 µM (active) | 
O=c1c(-c2cc(F)cc(F)c2)nc2cncnc2n1-c1ccccc1 | 12.6 µM (active) | 
O=C(O)CSc1sc(=S)sc1SCC(=O)O | 12.6 µM (active) | 
CC(=O)NCCNc1ncnc2ccc(-c3ccc4c(c3)OCO4)cc12 | 0.501 µM (active) | 
CN1CCN(c2ncnc3ccc(-c4ccc(C(=O)N(C)C)cc4)cc23)CC1 | inactive | 
COc1ccc(CCC(C)Nc2cccc(F)c2)cc1 (stereo unspecified) | 3.55 µM (active) | 
CC(C)Oc1cccc(C(=O)NC(=S)N2CCN(c3ccc(C(F)(F)F)cc3[N+](=O)[O-])CC2)c1 | inactive | 
COc1ccc(NC(=O)c2cc(-c3ccccc3Cl)no2)cc1 | 2.24 µM (active) | 
Cc1ccc(S(=O)(=O)NCC2CCC(C(=O)O)CC2)cc1 (stereo unspecified) | inactive | 
C[C@@](N)(Cc1ccc(O)c(O)c1)C(=O)O | inactive | 
CN(C)CCNS(=O)(=O)N(C)C |  | -3% [at 11.4 µM] (inactive)
O=C(NNS(=O)(=O)c1ccccc1)c1cccnc1 |  | 2.15% [at 2.29 µM] (inactive)
COc1cccc([C@H](O)Cn2cc(-c3ccc(CON=C(C)C)cc3)nn2)c1 |  | -9.27% [at 11.4 µM] (inactive)
Cc1ccc(OC(=O)c2cccc(C(=O)Oc3ccc(C)cc3)n2)cc1 | inactive | 
NCCc1ccn[nH]1 |  | -2.19% [at 25.6 µM] (inactive)
Cc1ccc2[nH]c3c(c2c1)CN(C(=O)CN1c2ccc(F)cc2CCC1C)CC3 (stereo unspecified) | 5.62 µM (active) | 
Cc1nn(C(C)C(=O)Nc2sc3c(c2C#N)CCCC3)c(C)c1[N+](=O)[O-] (stereo unspecified) | 3.55 µM (active) | 
Cc1nc2cnc(Nc3ccccc3)nc2n(CCC#N)c1=O | 0.631 µM (active) | 
CCNc1ncc2nc(-c3cn(C)c4ccccc34)c(=O)n(C)c2n1 | 0.1 µM (active) | 

Structure (SMILES) | AC50 | activity, negative = inhibition
C[C@@H](c1ccccc1)N1C(=O)[C@H]2[C@H]3[C@H](O)[C@H](O)C/C(=N/OC[C@@H](O)COCc4ccco4)[C@H]3CC[C@@H]2C1=O |  | -3.98% [at 11.4 µM] (inactive)
OC(CN1CCCCC1)CN1CCCCC1 | inactive | 
CNc1nc(C)cc(C)c1S(=O)(=O)c1ccc(C)cc1 | inactive | 
CNc1ncncc1-c1ccccc1C(F)(F)F | inactive | 
O=C(NCCc1ccc(Cl)cc1)c1ncn[nH]1 | 20 µM (active) | 
O=C(N/N=C\c1ccc2c(c1)CCC2)c1ccccc1O | 2 µM (active) | 
N/C(=N\OC(=O)Cc1ccc(Cl)cc1)c1cccnc1 | 11.2 µM (active) | 
Cc1ccc(S(=O)(=O)c2cc(N3CCOCC3)nc(-c3ccccc3)n2)cc1 | 4.47 µM (active) | 
CC(=O)c1cnc2cc(C)nn2c1C | 22.4 µM (active) | 
CCCC/C=C/C(NC(=O)c1cccs1)c1ccccc1 (stereo unspecified) | 1.58 µM (active) | 
O=c1c2ccccc2nc2n1CC/C2=C\c1ccccc1[N+](=O)[O-] | 3.16 µM (active) | 
COc1ccc(Oc2ncc3nc(C)c(=O)n(Cc4cccs4)c3n2)cc1 | 10 µM (active) | 
CN1CCN(c2ccncc2S(=O)(=O)N2CCN(C)CC2)CC1 |  | -7.43% [at 2.29 µM] (inactive)
COc1ccc(C2=CSC(/N=C/c3ccc(F)cc3)=NN2)cc1 | 2.82 µM (active) | 
Cc1noc(C)c1-c1ccc2ncnc(N(C)C)c2c1 | 0.631 µM (active) | 
O=C1C[C@@H](O)[C@@H](O)[C@H]2[C@@H]3C(=O)N(c4cccc(Oc5ccccc5)c4)C(=O)[C@@H]3CC[C@H]12 |  | 0.387% [at 11.4 µM] (inactive) and -5.49% [at 11.4 µM] (inactive)
N[C@@H](Cc1ncccn1)C(=O)O |  | -7.74% [at 11.4 µM] (inactive)
NCCC(=O)NCCc1cnc[nH]1 | inactive | 
